Pol beta inh: DNA polymerase beta (human) inhibition; P06746; Pol beta primer extension/strand displacement, fluorescence kinetic; Potency, µM (highest dose often 114 µM), most hits filed as inhibitors; 1.3% of 340,000 active; AID 485314
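Homogeneous kinetic assay of primer extension and strand displacement by 10 nM Pol beta, preincubated 15 min at room temperature with compound before 50 nM substrate (final) was added. Read at 0 and 10 min; four-parameter Hill fit.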
POLK inh: DNA polymerase kappa (human) inhibition | purified Pol kappa, fluorescent DNA synthesis assay, 10 min | AID 588579 | Q9UBT6 | Potency, µM (highest dose often 107 µM), most hits filed as inhibitors | 0.53% of 400,000 active
Target sequence (Q9UBT6 whole entry, looked up): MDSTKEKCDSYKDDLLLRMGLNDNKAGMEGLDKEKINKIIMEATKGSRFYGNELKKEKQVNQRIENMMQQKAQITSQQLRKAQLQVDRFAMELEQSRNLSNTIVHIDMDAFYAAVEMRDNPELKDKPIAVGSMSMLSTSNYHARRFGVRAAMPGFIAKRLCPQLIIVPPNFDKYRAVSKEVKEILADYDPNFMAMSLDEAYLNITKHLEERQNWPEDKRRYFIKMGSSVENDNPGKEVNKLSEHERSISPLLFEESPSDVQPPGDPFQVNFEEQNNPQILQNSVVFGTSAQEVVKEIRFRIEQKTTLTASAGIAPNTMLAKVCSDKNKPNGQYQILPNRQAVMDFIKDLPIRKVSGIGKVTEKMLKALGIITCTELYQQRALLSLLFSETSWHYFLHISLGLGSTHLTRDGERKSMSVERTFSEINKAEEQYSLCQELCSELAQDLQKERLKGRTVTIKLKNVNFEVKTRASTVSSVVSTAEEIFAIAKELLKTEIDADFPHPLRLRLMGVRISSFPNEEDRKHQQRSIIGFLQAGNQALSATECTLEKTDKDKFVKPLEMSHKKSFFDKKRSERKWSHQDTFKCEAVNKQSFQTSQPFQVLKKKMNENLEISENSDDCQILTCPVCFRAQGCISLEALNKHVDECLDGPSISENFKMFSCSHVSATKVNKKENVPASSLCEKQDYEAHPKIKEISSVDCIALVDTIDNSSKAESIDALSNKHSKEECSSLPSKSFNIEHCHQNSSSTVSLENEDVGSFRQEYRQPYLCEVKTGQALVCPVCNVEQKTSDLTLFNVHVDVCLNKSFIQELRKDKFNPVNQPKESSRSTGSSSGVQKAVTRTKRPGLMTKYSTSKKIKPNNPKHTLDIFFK
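Readout: fluorescence, taken kinetically at 0 and 10 min. Conditions: 10 nM Pol kappa, 15 min RT compound preincubation, 50 nM substrate final. Controls: enzyme-free buffer wells.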
WRN helicase inh: inhibitors of human WRN helicase; AID 651768; Q14191; 0.46% of 360,000 active; Potency, µM (titrated, usually from 114 µM), usual class: inhibitors; WRN helicase unwinding, fluorescent forked duplex, kinetic; further: nearly all actives have a fitted effect of over 55% in size
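Kinetic fluorescence helicase assay: unwinding of a quenched forked DNA duplex (100 nM final) with 2 mM ATP final raises red fluorescence (525/598 nm). Compounds sat 15 min at room temperature with 20 nM WRN beforehand.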
Pol eta inh: blocks human DNA polymerase eta activity; 1.2% of 390,000 active; recombinant Pol eta, fluorescent DNA replication assay; Potency, µM (series often up to 114 µM), most hits filed as inhibitors
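Pol eta at 10 nM preincubated with compounds 15 min at room temperature; reaction started with fluorescent substrate (50 nM final) and read kinetically at 0 and 10 min.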
FEN1 inhibitor: human FEN1 inhibition. Potency, µM (series often up to 114 µM), hits mostly inhibitors. 0.35% of 390,000 active. AID 588795. Recombinant FEN1 flap cleavage, fluorescence, 15 min. P39748; further: nearly all actives have a fitted effect of over 65% in size
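With each library titrated from low to high concentration, compounds met 10 nM FEN1 for 15 min at room temperature before 50 nM substrate was added; readings at 0 and 15 min fed four-parameter Hill curve fits.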
Pol iota inh: blocks human DNA polymerase iota activity. Pol iota fluorescent replication assay, 10 min. Potency, µM (top dose mostly 115 µM), usual class: inhibitors. 1% of 390,000 active. AID 588590
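Fluorescent replication assay read twice, at 0 min and 10 min after adding 50 nM (final) substrate. Enzyme (10 nM) and compounds were first incubated 15 min at room temperature; enzyme-free buffer wells were negative controls.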
TbPGK inh: TbPGK inhibition, hit validation; shares compounds with POLK inh; TbPGK coupled GAPDH assay, Kinase-Glo luminescence; Potency, µM (highest dose often 57.5 µM), actives largely listed as inhibitors; 79% of 500 active; further: nearly all actives have a fitted effect of over 65% in size
Pol iota confirm: Inhibitors of human DNA polymerase iota, confirmation. shares compounds with POLK inh. Potency, µM, usual class: inhibitors. 77% of 1,500 active. Pol iota primer extension, TAMRA/BHQ fluorescence. AID 720496
Each line names hits and unclear results; the compound was inactive in the other large screens (follow-up assays come after a bar, where shown). This is a sample that favours compounds with a hit; in the whole collection about 2.4% have one here. The call rests on the fitted dose curve; in most records, active means well fitted curve in the direction sought with a large enough effect; inconclusive means small, poorly fitted or top-dose-only effect, or another doubt; inactive means no such curve, though single readings can be large; an effect the other way counts as inactive or inconclusive.

Cc1nc2cnc(N3CCN(C)CC3)nc2n(Cc2ccc(F)cc2)c1=O	none (no result: Pol beta inh, WRN helicase inh, Pol eta inh, FEN1 inhibitor, Pol iota inh)
CSCC[C@H](N)C(=O)N[C@@H](C)C(=O)NCC(=O)N[C@@H](CCCN=C(N)N)C(=O)N[C@@H](CO)C(=O)NCC(=O)N[C@@H](CC(=O)O)C(=O)N[C@@H](CO)C(=O)N[C@@H](CC(=O)O)C(=O)N[C@@H](CCC(=O)O)C(=O)N[C@@H](CC(=O)O)C(=O)N[C@@H](CC(C)C)C(=O)N[C@@H](CC(C)C)C(=O)N[C@@H](CCCCN)C(=O)N[C@@H](C)C(=O)N[C@H](C(=O)O)C(C)C	none (no result: Pol beta inh, WRN helicase inh, Pol eta inh, FEN1 inhibitor, Pol iota inh)
BrC(=C\c1ccccc1)/C=N/Nc1ccc2nncn2n1	Pol beta inh inconclusive, Pol eta inh 50.1µM, FEN1 inhibitor inconclusive, Pol iota inh inconclusive | Pol iota confirm 33.6
c1ccc(-c2csc(Nc3ccc4c(c3)OCO4)n2)cc1	none (no result: Pol beta inh, POLK inh, Pol eta inh, FEN1 inhibitor, Pol iota inh)
COc1ccc(-n2cccc2/C=C2\C(=N)N3N=C(c4ccco4)SC3=NC2=O)cc1	Pol beta inh 5.62µM, POLK inh 22.4µM, WRN helicase inh inconclusive, Pol eta inh 8.91µM, FEN1 inhibitor inconclusive, Pol iota inh inconclusive | TbPGK inh 3.66µM
C[C@@H]1O[C@@H](O[C@@H]2[C@@H](O)[C@H](OCCc3ccc(O)c(O)c3)O[C@H](CO)[C@H]2OC(=O)/C=C/c2ccc(O)c(O)c2)[C@H](O)[C@H](O)[C@H]1O	POLK inh 22.4µM, FEN1 inhibitor inconclusive, Pol iota inh inconclusive (no result: Pol beta inh) | Pol iota confirm 21.2
CN(C)CCCNc1nccc(N2CCN(C)CC2)n1	none (no result: Pol beta inh, WRN helicase inh, Pol eta inh)
COc1ccccc1C(=O)Nc1nc2ccccc2s1	Pol iota inh inconclusive | TbPGK inh 16.3µM
Nc1c(/C=C2/C=CC(=O)C(O)=C2)c(=O)nc2sc(CC(=O)N3CCCCC3)nn12	Pol beta inh inconclusive, POLK inh inconclusive, Pol iota inh inconclusive | TbPGK inh 1.63µM
O=C(CSc1nnc(COc2ccccc2Cl)o1)NC(=O)NCc1ccco1	Pol beta inh 14.1µM, POLK inh inconclusive, Pol eta inh 50.1µM, Pol iota inh 39.8µM | Pol iota confirm 67
O=c1nc2n(-c3ccccc3F)c3ccccc3cc-2c(=O)[nH]1	Pol iota inh inconclusive (no result: WRN helicase inh)
COc1ccc2[nH]c3c(C)c4ccncc4c(C)c3c2c1	Pol beta inh 1.3µM, POLK inh 50µM, WRN helicase inh inconclusive, Pol eta inh inconclusive, FEN1 inhibitor 2.8µM, Pol iota inh 3.5µM | Pol iota confirm 7.5
O=C(NC1CCCCCC1)C1CCC(CNS(=O)(=O)c2cccc3cccnc23)CC1 (stereo not drawn)	none (no result: Pol beta inh, WRN helicase inh, Pol eta inh)
COc1ccccc1NC(=O)c1cc2ccccc2o/c1=N\O	Pol beta inh 20µM, WRN helicase inh 100µM, Pol eta inh inconclusive, Pol iota inh 79.4µM | Pol iota confirm inconclusive
CC(Sc1ccsc1[N+](=O)[O-])C(=O)NCc1ccccc1 (stereo not drawn)	none (no result: POLK inh, WRN helicase inh, Pol eta inh, FEN1 inhibitor, Pol iota inh)
COc1ccc(C(=O)O/N=C(\C)c2ccccc2)cc1	none | TbPGK inh 8.19µM
CC(=O)c1ccc(Nc2c3ccccc3cc3occc23)cc1	none (no result: Pol beta inh, WRN helicase inh, Pol eta inh, FEN1 inhibitor, Pol iota inh)
C/C(=N\NC(=O)Cc1cccn1C)c1ccco1	none
O=C(Nc1ccc(Oc2ccccc2)cc1)c1ccc(F)c(S(=O)(=O)N2CCN(c3ccccc3F)CC2)c1	none (no result: WRN helicase inh)
COc1cccc2oc(-c3ccc(O)cc3)cc(=O)c12	none (no result: Pol beta inh, WRN helicase inh, Pol eta inh, FEN1 inhibitor, Pol iota inh)
CCOc1ccccc1C1NC(c2ccc3c(c2)OCO3)=CC(c2ccccc2O)N1 (stereo not drawn)	none (no result: Pol beta inh, WRN helicase inh, Pol eta inh)
Cc1ccc(N=C2NC(=O)S/C2=C\c2ccco2)cc1	Pol beta inh 7.94µM, WRN helicase inh inconclusive, Pol iota inh inconclusive | Pol iota confirm 67
COC(=O)c1ccc(NS(=O)(=O)c2ccc3[nH]c4c(c3c2)CCCC4)cc1	none (no result: WRN helicase inh)
COc1ccc(C2=CC(=O)C[C@H](c3ccc(OC)cc3)C2)cc1	none (no result: Pol beta inh)
C=CCN1C=C2C(=O)C(C)(OC(=O)c3cnc4ccccc4n3)C(=O)C=C2C=C1/C=C/COC (stereo not drawn)	POLK inh inconclusive, Pol eta inh 25.1µM, Pol iota inh inconclusive (no result: Pol beta inh) | Pol iota confirm inconclusive
COc1cc(OC)c2c(c1C(CCN1CCCC(C)C1)c1ccc(N(C)C)cc1)OC(=O)CC2c1ccc(N(C)C)cc1 (stereo not drawn)	none (no result: Pol beta inh, WRN helicase inh, Pol eta inh)
CN(C)c1ccc(/C=C2\CCc3ccccc32)cc1	none (no result: Pol beta inh, WRN helicase inh, Pol eta inh)
CCN1/C(=C/C(C)=C/c2sc3ccccc3[n+]2CC)Sc2ccccc21	Pol beta inh 35µM, POLK inh inconclusive, WRN helicase inh 18µM, Pol eta inh 40µM, FEN1 inhibitor 7.1µM, Pol iota inh 32µM | TbPGK inh inconclusive
Cc1cccc(OCC(=O)NCc2ccc3c(c2)CCN3C(=O)c2ccccc2)c1	none (no result: WRN helicase inh)
COc1ccc(N2CCN(S(=O)(=O)c3ccc(OC)c(-c4noc(C)n4)c3)CC2)cc1	Pol beta inh inconclusive (no result: WRN helicase inh)
C/C(=N/OC(=O)c1ccc(C)cc1)c1cccs1	none | TbPGK inh 10.3µM
O=C(Nc1ccccc1Sc1ccccc1)c1cnn2c1NC(=C1CC1)C=C2C(F)(F)F	FEN1 inhibitor inconclusive (no result: Pol beta inh, WRN helicase inh, Pol eta inh)
O=C(Nc1ccc(NC(=O)c2ccco2)c(Cl)c1)c1ccc2c(c1)OCCO2	Pol beta inh inconclusive, POLK inh inconclusive, WRN helicase inh inconclusive, Pol eta inh inconclusive, Pol iota inh inconclusive | Pol iota confirm inconclusive
COc1cc2nc(N3CCN(C)CC3)nc(NC3CC3)c2cc1OC	none (no result: Pol beta inh, WRN helicase inh, Pol eta inh)
COc1ccc(/C=C2\SC(=S)N(CCC(=O)Nc3ccc(O)cc3)C2=O)cc1	none
CC1=C/C(=C(/c2cc(C)c(O)c(Br)c2)c2ccccc2S(=O)(=O)O)C=C(Br)C1=O	POLK inh inconclusive, WRN helicase inh inconclusive, Pol eta inh 35.5µM, FEN1 inhibitor inconclusive, Pol iota inh inconclusive | TbPGK inh 18.3µM
COc1cc(/C=C2/C(=O)NN(c3ccc(Cl)cc3)C2=O)cc(Br)c1O	Pol beta inh inconclusive, Pol iota inh inconclusive
Cc1ccc(-c2nc3ccccc3o2)cc1NC(=S)NC(=O)/C=C/c1ccco1	Pol beta inh 39.8µM, WRN helicase inh inconclusive, Pol eta inh 22.4µM, Pol iota inh inconclusive | Pol iota confirm inconclusive
Cc1ccccc1OCC(=O)N/N=C/c1ccc([N+](=O)[O-])o1	POLK inh inconclusive, Pol iota inh inconclusive
CCn1cnc2c(=O)oc3ccc(S(=O)(=O)Nc4ccc(OC)cc4)cc3c21	Pol beta inh inconclusive (no result: WRN helicase inh)
Cc1ccc(N2CC(C(=O)Nc3ccc(S(=O)(=O)Nc4nccs4)cc3)CC2=O)cc1C (stereo not drawn)	none
CCOc1ccc(C=NNc2ccc(S(=O)(=O)Nc3ccccc3C(=O)O)cc2[N+](=O)[O-])cc1OC	POLK inh inconclusive, WRN helicase inh inconclusive, Pol eta inh inconclusive, FEN1 inhibitor 79.4µM, Pol iota inh inconclusive (no result: Pol beta inh) | TbPGK inh 8.19µM
CC(C)CC(CSc1ccc(Br)cc1)N1CCN(C)CCC1=O (stereo not drawn)	none (no result: Pol beta inh, WRN helicase inh, Pol eta inh)
